Source: PubChem BioAssay
This is a sample that favours compounds with a hit; in the whole collection about 2.4% have one here.
D2 PAM-1: positive allosteric modulators of human D2 dopamine receptor; P14416; DiscoveRx D2 beta-arrestin cells, luminescence, 90 min; 100% = 57 uM dopamine signal; potentiation, % (no concentration beside the values); actives 0.23% (n = 360,000); AID 624464; in the data active = potentiation above about 50%
Target sequence (P14416 whole entry, looked up): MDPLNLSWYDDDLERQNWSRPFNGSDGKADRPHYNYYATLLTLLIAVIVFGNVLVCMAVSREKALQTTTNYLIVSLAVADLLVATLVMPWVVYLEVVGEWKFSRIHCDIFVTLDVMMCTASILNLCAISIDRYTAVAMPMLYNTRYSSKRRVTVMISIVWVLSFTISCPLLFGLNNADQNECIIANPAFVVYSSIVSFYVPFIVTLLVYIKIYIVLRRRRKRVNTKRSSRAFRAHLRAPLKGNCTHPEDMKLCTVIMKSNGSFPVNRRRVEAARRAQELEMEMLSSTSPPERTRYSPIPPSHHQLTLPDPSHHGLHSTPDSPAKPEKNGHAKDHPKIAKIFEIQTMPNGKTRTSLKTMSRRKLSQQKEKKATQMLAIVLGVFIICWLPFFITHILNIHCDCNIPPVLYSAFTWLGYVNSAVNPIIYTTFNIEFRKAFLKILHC
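PathHunter beta-arrestin assay in DiscoveRx D2 cells. Compounds were added with an EC20 of dopamine (50 nM final) for 90 min at 37 deg C. Luminescence was read 1 h after detection reagent, with 57 uM dopamine as the EC100 control.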
D2 PAM-2: D2 dopamine receptor (human) potentiation. HEK293 T-REx D2, calcium flux, EC20 dopamine potentiation. potentiation, % at 10 µM. actives 0.34% (n = 340,000);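 active = potentiation over 3 SD above the plate norm, cut at about 30% in these data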; note: 0% is about no effect
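Potentiation of an EC20 dopamine calcium response measured kinetically over 180 s, after a preceding 180 s compound-only read flagging agonists. Cells: inducible Hek293 Trex D2 line, 4000/well, cultured overnight at 30 C before dye loading.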
D2 antagonist: antagonizes the human D2 dopamine receptor | P14416 | HEK293 TREx D2 cells, calcium flux, dopamine EC80 | inhibition, % at 10 µM | actives 2% (n = 340,000) | AID 485344; in the data active = inhibition above about 30%; inactive = below that, where a call was filed; note: 0% is about no effect
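Read-out: kinetic calcium fluorescence (1 cycle/s) in inducible HEK293 T-REx D2 cells after an EC80 dopamine addition that followed 180 s compound preincubation. Loss of the dopamine response indicates antagonism.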
D2 ag-1: D2 dopamine receptor (human) agonism; P14416; HEK293 T-REx D2 cells, calcium flux agonist mode; activation, % at 2 µM; actives 0.53% (n = 340,000); AID 485358;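 active = activation over 3 SD above normal in the single-dose calcium agonist read, cut at about 30% in these data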; note: 0% is about no effect
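Agonism scored from kinetic calcium signal (1 read/sec, 180 s) following compound pin transfer, after a 10 s baseline. Cells: HEK293 Trex line expressing inducible D2 receptor coupled to calcium, dye-loaded after overnight culture at 30 C.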
D2 ag-2: human D2 receptor agonism in beta-arrestin assay; DiscoveRx PathHunter D2 beta-arrestin, luminescence, 90 min; 100% = 57 uM dopamine signal; activation, % (no concentration beside the values); actives 0.084% (n = 360,000); AID 624465; in the data active = activation above about 40%
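Agonist mode: compounds alone added to overnight-plated D2 PathHunter cells for 90 min at 37 C, with 57 uM final dopamine (EC100) defining full response. Beta-arrestin recruitment detected by chemiluminescent reagent, read after 1 h at ambient temperature.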
An asterisk follows results filed as active; nt = no result shown.

SMILES	D2 PAM-1	D2 PAM-2	D2 antagonist	D2 ag-1	D2 ag-2
COc1ccc(NC(=O)NCc2ccncc2)c(OC)c1	-31.6	-4.7	6.2	-1.0	-0.5
C=CCOc1ccccc1CN(C(=O)CCl)c1ccc2c(c1)OCO2	-3.4	4.6	33.0*	0.2	-3.8
COc1ccc(Br)cc1S(=O)(=O)n1c([N+](=O)[O-])cnc1C	-9.0	1.8	34.0*	0.7	-2.8
COc1ccccc1OCc1ccc(C(=O)NN)o1	-16.0	-19.3	76.5*	-1.0	3.8
CC(=O)c1ccc(NC(=O)CC2Sc3ccccc3NC2=O)cc1 (stereo not drawn)	nt	12.2	nt	-0.6	nt
COc1cccc(NC(=O)N2C3CCCC2CC(NC(=O)C2CC2)C3)c1 (stereo not drawn)	-4.0	-11.1	34.1*	0.8	-3.7
O=C(NCCCN1CCN(c2ccccc2F)CC1)c1ccc2nc(CCc3ccccc3)oc2c1	nt	-20.7	nt	nt	nt
O=S(=O)(c1ccc(F)cc1)N1CCC(N2CCCCCC2)CC1	-13.5	-8.0	42.0*	14.1	-2.0
COc1ccccc1/C=C\C(=O)NCC(=O)N/N=C/c1cccc(OC)c1O	-35.0	-22.9	49.5*	-0.8	-0.2
CC(=O)N(C)c1ccc(OCC(O)Cn2c(C)nc3ccccc32)cc1 (stereo not drawn)	-7.2	30.7*	22.3	-0.4	-4.7
O=C(c1ccc(F)cc1)N1CCC(C(=O)N2CCN(Cc3ccc4c(c3)OCO4)CC2)CC1	-7.9	-12.4	30.5*	3.9	-2.0
COc1ccccc1N1CCN(C(=O)c2ccc(CS(=O)(=O)c3ccccc3OC)o2)CC1	-20.7	47.0*	0.6	-1.9	2.0
Cc1cc(C)c(S(=O)(=O)N2CCCC2=O)c(C)c1N(C)S(C)(=O)=O	-1.7	-6.5	37.8*	0.9	-2.8
CCn1cnc2c(cnn2-c2ccccc2)c1=O	-3.2	-8.7	26.4	-0.5	0.0
COc1ccc2ccccc2c1CNC(C)CCc1ccccc1 (stereo not drawn)	-22.7	-16.3	30.1*	19.8	5.0
Cc1c(C(=O)Nc2cccc(C#N)c2)sc2nc3n(c(=O)c12)CCCCC3	nt	5.7	nt	-0.1	nt
O=C(CN1C(=O)CSc2ccc(S(=O)(=O)N3CCOCC3)cc21)NCCCN1CCOCC1	-5.9	6.3	8.6	-0.1	-0.3
C=CCN(c1ccccc1)S(=O)(=O)c1cccc(C(=O)NCC(c2ccc(OC)cc2)N2CCCCC2)c1 (stereo not drawn)	-32.1	-27.4	54.7*	1.3	-5.1
COc1cccc(-c2csc(N3CCN(C(=S)Nc4cccc(C)c4)CC3)n2)c1	-14.8	14.7	85.8*	-0.7	-5.5
CC(C)=N/N=c1\scc(C)n1Cc1ccco1	6.7	8.3	39.9*	0.7	2.0
CN(c1ccc(C(=O)Nc2ccc3c(c2)OCO3)cc1)S(C)(=O)=O	-13.4	-2.7	-0.5	0.3	-4.0
CS(=O)(=O)Nn1cnc2ccccc2c1=O	-2.6	34.9*	3.6	-0.5	2.3
COC(=O)c1ccccc1-n1c(CCC(=O)O)ccc1-c1ccc(F)cc1	56.0*	0.2	3.4	0.3	8.9
O=C(CSc1nnc(-c2cccnc2)n1Cc1ccccc1)NCc1ccccc1	-10.4	-5.1	34.5*	-0.2	-1.4
CCOc1ccccc1NC(=O)C1CCCN1S(=O)(=O)c1ccc2nc(-c3ccccc3)[nH]c2c1 (stereo not drawn)	nt	-1.8	nt	0.3	nt
SMILES	D2 PAM-1	D2 PAM-2	D2 antagonist	D2 ag-1	D2 ag-2
CC(C)(C)C(=O)n1nc(-c2ccccc2)oc1=O	-27.4	-1.9	30.5*	1.1	0.7
CC1CCCN(CCCNC(=O)c2ccc3c(c2)N(Cc2ccc(F)cc2)C(=O)c2ccccc2S3=O)C1 (stereo not drawn)	-39.5	-19.2	74.3*	1.7	-9.3
CC(=O)NCC(=O)N(Cc1ccco1)C1(C(=O)NC2CCCCC2)CCCCC1	-18.4	-0.4	72.5*	0.8	-4.8
COc1ccc(-c2nc(Cn3c(=O)cc(-c4ccccc4)c4c(C)nn(C)c43)c(C)o2)cc1OC	nt	4.6	nt	0.1	nt
O=C(NCc1ccncc1)C(=O)NCC(c1ccco1)N1CCN(c2ccccc2F)CC1 (stereo not drawn)	-1.2	-11.6	1.4	34.3*	7.2
CCOc1ccccc1C1CC(=O)NC(C)=C1C(=O)OCc1ccc(C)cc1 (stereo not drawn)	nt	1.5	nt	-1.9	nt
COc1ccccc1N1CCN(Cc2cccc(OC)c2OC)CC1	-45.3	-14.2	71.3*	-1.0	-2.4
FC(F)(F)c1ccc(C2[C@H]3CN(Cc4ccc(-c5ccccc5)cc4)[C@H](c4ccccc4)C34CC2(c2ccccc2)C4)cc1 (stereo partly drawn)	-1.1	6.8	35.4*	0.0	-0.5
